IDE exosite inh: displaces the probe from the exo-site of human IDE | purified IDE, FL-6b probe fluorescence polarization; active compounds read low | z-score at 20 µM | hit rate 6.3% among 17,000 | AID 1259349 | P14735;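 active means z-score of -3 or lower, meaning strong loss of probe binding signal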;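 further: His-tagged human IDE residues 42-1019 made in E. coli with 30 nM FL-6b probe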
Target sequence (P14735 42-1019 limits assumed): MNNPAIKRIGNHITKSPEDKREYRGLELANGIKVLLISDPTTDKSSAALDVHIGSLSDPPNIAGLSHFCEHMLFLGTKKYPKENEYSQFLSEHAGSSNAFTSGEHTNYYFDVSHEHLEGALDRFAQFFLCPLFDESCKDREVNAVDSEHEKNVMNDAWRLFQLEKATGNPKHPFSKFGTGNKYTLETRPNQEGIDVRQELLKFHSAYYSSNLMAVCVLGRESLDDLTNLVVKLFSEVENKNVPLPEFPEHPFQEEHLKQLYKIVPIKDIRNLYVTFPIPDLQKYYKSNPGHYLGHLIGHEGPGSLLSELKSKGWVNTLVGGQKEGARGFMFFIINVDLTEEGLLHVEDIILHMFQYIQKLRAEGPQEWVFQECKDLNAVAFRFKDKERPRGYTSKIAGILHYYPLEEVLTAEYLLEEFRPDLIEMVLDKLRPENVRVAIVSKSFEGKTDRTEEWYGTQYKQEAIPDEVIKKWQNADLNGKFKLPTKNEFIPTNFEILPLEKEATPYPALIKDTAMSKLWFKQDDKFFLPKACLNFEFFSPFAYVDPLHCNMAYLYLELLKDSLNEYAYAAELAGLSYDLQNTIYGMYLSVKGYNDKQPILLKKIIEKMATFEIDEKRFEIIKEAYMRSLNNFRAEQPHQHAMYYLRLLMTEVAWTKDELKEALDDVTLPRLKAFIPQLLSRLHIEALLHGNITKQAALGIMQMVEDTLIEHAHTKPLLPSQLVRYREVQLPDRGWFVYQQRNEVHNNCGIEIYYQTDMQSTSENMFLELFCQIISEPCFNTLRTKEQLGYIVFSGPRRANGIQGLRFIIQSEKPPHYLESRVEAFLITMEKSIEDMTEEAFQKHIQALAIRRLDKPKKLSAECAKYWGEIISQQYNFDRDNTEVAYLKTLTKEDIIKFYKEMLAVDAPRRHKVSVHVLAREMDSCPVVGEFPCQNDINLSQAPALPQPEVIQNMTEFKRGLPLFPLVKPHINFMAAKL
An asterisk follows results filed as active. This is one part of a sample in which hits are shown more often than they occur.

SMILES | IDE exosite inh
CCC(=O)N1CCCCN2[C@H](CO)[C@@H](c3ccc(-c4ccc(F)cc4)cc3)[C@H]2C1 | 1.42
O=C1CCCc2cnnn2COC[C@H](Cc2ccccc2)N1 | 1.32
Cc1ccccc1-c1ccc([C@H]2[C@@H](CO)N3CCCCN(S(=O)(=O)c4cn(C)cn4)C[C@H]23)cc1 | -16.6*
O=C(CC1CC1)N1CC(=O)N2[C@H](C1)[C@H](c1ccc(-c3ccccc3)cc1)[C@@H]2CO | -5.09*
COc1ccc(C#Cc2ccc([C@@H]3[C@@H](CO)N4C(=O)CN(C(=O)c5cccnc5)C[C@@H]34)cc2)cc1 | 2.14
COc1cccc(CN2[C@@H]3CNC[C@H]2C3c2ccc(/C=C/c3ccccc3)cc2)c1 (stereo partly drawn) | -0.842
O=C(Nc1ccc(F)cc1)N1CC(=O)N2[C@@H](CO)[C@@H](c3ccc(-c4ccc(F)cc4)cc3)[C@@H]2C1 | 1.19
CCCC#Cc1ccc([C@H]2[C@H](CO)N3CCCCN(S(=O)(=O)Cc4ccccc4)C[C@@H]23)cc1 | 0.556
Cc1noc(C)c1S(=O)(=O)N1[C@@H]2CNC[C@H]1C2c1ccc(-c2cccc(F)c2)cc1 (stereo partly drawn) | -0.438
Cc1cccc(-c2ccc([C@@H]3[C@H](CO)N4CCCCN(C(=O)c5cccnc5)C[C@@H]34)cc2)c1 | -1.43
COc1ccccc1-c1ccc2c(c1)[C@H]1[C@H](CCN1C(=O)CN1CCOCC1)[C@H](CO)N2C | -3.33*
COc1ccc(C#Cc2ccc([C@@H]3[C@H](CO)N4CCCCN(C)C[C@@H]34)cc2)cc1 | -0.0839
C[C@H]1CN([C@@H](C)CO)C(=O)c2cc(-c3ccc(C#N)cc3)cnc2O[C@@H]1CN(C)Cc1cccnc1 | 0.336
COc1ccc(C#Cc2ccc([C@@H]3[C@@H](CO)N4CCCCN(C(=O)Nc5ccccc5)C[C@@H]34)cc2)cc1 | 2.07
CCCC(=O)N1CC2(C1)CN(S(=O)(=O)c1ccc(C)cc1)[C@H](CO)c1[nH]c3cc(OC)ccc3c12 | 0.708
CCCC#Cc1ccc([C@H]2[C@@H](CO)N3C(=O)CN(C(=O)c4cccc(F)c4)C[C@@H]23)cc1 | 2.35
Cc1ccccc1-c1ccc(C2[C@@H]3CN(Cc4cncnc4)C[C@H]2N3)cc1 (stereo partly drawn) | -2.59
Cc1ccc(S(=O)(=O)N[C@@H]2C=C[C@H](CC(=O)NCc3ccc(Cl)c(Cl)c3)O[C@H]2CO)cc1 | -0.462
O=C(NC[C@@H]1N[C@@H](CO)[C@H]1c1ccccc1)C1CCCC1 | 2.3
CCC(=O)N1CC(=O)N2[C@@H](CO)[C@H](c3ccc(C#Cc4cccc(OC)c4)cc3)[C@@H]2C1 | -9.1*
O=C(c1cccnc1)N1CCCCN2[C@H](C1)[C@@H](c1ccc(C#Cc3cccnc3)cc1)[C@@H]2CO | 1.88
CCN(C[C@H]1[C@H](c2ccccc2)[C@@H](CO)N1C(C)=O)C(=O)c1ccccn1 | 2.9
O=C(C1CCOCC1)N1CC(=O)N2[C@H](CO)[C@H](c3ccc(-c4ccccc4F)cc3)[C@H]2C1 | -7.59*
N#C[C@H]1[C@H](c2ccc(-c3ccccc3F)cc2)[C@H](CO)N1C(=O)C1CC1 | -2.39
O=C(NC1CCCC1)N1CC(=O)N2[C@H](CO)[C@@H](c3ccc(-c4ccncc4)cc3)[C@H]2C1 | 1.11
SMILES | IDE exosite inh
CCC(=O)N1[C@H](CO)[C@H](c2ccc(C3=CCCCC3)cc2)[C@H]1CNCC1CCC1 | 2
CS(=O)(=O)N1CC(=O)N2[C@H](CO)[C@@H](c3ccc(C#CCc4ccccc4)cc3)[C@H]2C1 | 0.432
COc1ccccc1-c1ccc([C@H]2[C@@H](CO)N(C(=O)NC(C)C)[C@H]2C#N)cc1 | -16.3*
COCC#Cc1ccc([C@H]2[C@@H](CO)N3CCCCN(C(=O)COC)C[C@@H]23)cc1 | 4.08
Cc1cccc(-c2ccc([C@H]3[C@H](CO)N4CCCCN(Cc5ccncc5)C[C@@H]34)cc2)c1 | -3.73*
CCCC#Cc1ccc([C@@H]2[C@H]3CN(C(=O)NCCC)CC(=O)N3[C@H]2CO)cc1 | 1.59
Cc1ccccc1-c1ccc([C@H]2[C@H](CO)N3CCCCN(C(=O)CN4CCOCC4)C[C@@H]23)cc1 | -3.72*
C[C@@H]1CN([C@H](C)CO)C(=O)c2cc(C#Cc3ccccc3)cnc2O[C@@H]1CN(C)C(=O)c1ccccc1 | -1.81
O=C(Nc1cc(F)ccc1F)N1CCCCN2[C@H](CO)[C@H](c3ccc(-c4cncnc4)cc3)[C@H]2C1 | 0.908
C[C@H]1CN([C@@H](C)CO)C(=O)c2cc(/C=C/c3ccccc3)cnc2O[C@H]1CN(C)S(=O)(=O)c1ccccc1F | 0.0648
O=C(C[C@H]1CC[C@H](NC(=O)Nc2ccc(C(F)(F)F)cc2)[C@@H](CO)O1)NCc1cccc(F)c1 | 3.02
C[C@@H](O)C#Cc1ccc([C@@H]2[C@H](CO)N3CCCCN(C(=O)c4ccc(F)cc4)C[C@@H]23)cc1 | -0.273
CN1C(=O)c2cc(NC(=O)c3cccc(F)c3)ccc2OC[C@@H]2O[C@H](CC(=O)NCc3ccccc3Cl)CC[C@@H]21 | -0.414
CO[C@H]1CN(C)C(=O)c2cc(NC(=O)c3cnccn3)ccc2OC[C@@H](C)NC[C@@H]1C | 2
CCCNC(=O)Nc1ccc2c(c1)OC[C@H](C)N(C(=O)C1CCOCC1)C[C@H](C)[C@@H](OC)CN(C)C2=O | -1.52
CN1CCCCN2[C@H](CO)[C@@H](c3ccc(-c4ccccc4)cc3)[C@@H]2C1 | 0.916
O=C(c1cnccn1)N1CC(=O)N2[C@H](CO)[C@@H](c3ccc(/C=C/c4ccccc4)cc3)[C@@H]2C1 | -5.47*
O=C1CN(S(=O)(=O)Cc2ccccc2)C[C@@H]2[C@H](c3ccc(C#Cc4cccc(F)c4)cc3)[C@@H](CO)N12 | 4.41
CCS(=O)(=O)N1CCCCN2[C@H](CO)[C@@H](c3ccc(-c4ccccc4F)cc3)[C@H]2C1 | 1.94
OC[C@@H]1[C@H](c2ccc(Br)cc2)[C@H]2CN(Cc3ccccn3)CCCCN12 | 0.723
Cn1cnc(S(=O)(=O)N2[C@@H]3CNC[C@H]2C3c2ccc(-c3ccccc3F)cc2)c1 (stereo partly drawn) | -0.0337
CCCC(=O)N1CC2(C1)CN(CC1CC1)[C@@H](CO)c1[nH]c3cc(OC)ccc3c12 | -1.28
O=C(CCN1CCCCC1)NCC[C@H]1CC[C@H](NS(=O)(=O)c2cccc(Cl)c2)[C@@H](CO)O1 | 1.01
O=S(=O)(c1ccccc1)N1CCCCN2[C@@H](CO)[C@@H](c3ccc(C#Cc4ccccc4)cc3)[C@@H]2C1 | -5.85*
O=C(C1CCOCC1)N1CC(=O)N2[C@H](C1)[C@@H](c1ccc(C#Cc3cccc(F)c3)cc1)[C@@H]2CO | -9.43*
SMILES | IDE exosite inh
C/C=C/c1ccc([C@H]2[C@@H](CO)N(C(C)=O)[C@@H]2CNC(=O)NCCC)cc1 | 1.02
Cc1noc(C)c1NC(=O)N[C@H]1C=C[C@H](CC(=O)Nc2ccc(-c3ccccc3)cc2)O[C@@H]1CO | -1.24
COc1cccc(C#Cc2ccc([C@H]3[C@@H](CO)N(C(=O)C4CCCCC4)[C@H]3C#N)cc2)c1 | 6.17
CN1c2ccc(Br)cc2[C@H]2[C@H](CCN2C(=O)Cc2ccccc2)[C@H]1CO | 2.16
O=C(NC1CCCCC1)N1[C@@H]2CNC[C@H]1C2c1ccc(-c2ccccc2F)cc1 (stereo partly drawn) | -0.0845
O=C(C[C@@H]1C=C[C@@H](NC(=O)c2ccncc2)[C@@H](CO)O1)NCC1CC1 | 2.93
CN(C)C(=O)c1ccc(-c2ccc([C@@H]3[C@@H](CO)N4CCCCN(Cc5ccncc5)C[C@@H]34)cc2)cc1 | 2.6
COc1cccc(CN2CCCCN3[C@@H](CO)[C@@H](c4ccc(-c5ccccc5OC)cc4)[C@@H]3C2)c1 | -1.52
CCC(=O)N1CCCCN2[C@H](CO)[C@@H](c3ccc(C#Cc4cccnc4)cc3)[C@H]2C1 | -2.39
